# Reference: PubChem BioAssay (NCATS)
# Inconclusive results are not listed. The source made the active and inactive calls. Calls follow the shape of the dose curve; as a rule, active = well fitted curve in the direction sought with a large enough effect; inconclusive = small, poorly fitted or top-dose-only effect, or another doubt; inactive = no such curve, though single readings can be large; an effect the other way counts as inactive or inconclusive.
# Biological target: Phenylethanolamine N-methyltransferase (Homo sapiens) (UniProt P11086)
# Sequence (P11086 whole entry, looked up): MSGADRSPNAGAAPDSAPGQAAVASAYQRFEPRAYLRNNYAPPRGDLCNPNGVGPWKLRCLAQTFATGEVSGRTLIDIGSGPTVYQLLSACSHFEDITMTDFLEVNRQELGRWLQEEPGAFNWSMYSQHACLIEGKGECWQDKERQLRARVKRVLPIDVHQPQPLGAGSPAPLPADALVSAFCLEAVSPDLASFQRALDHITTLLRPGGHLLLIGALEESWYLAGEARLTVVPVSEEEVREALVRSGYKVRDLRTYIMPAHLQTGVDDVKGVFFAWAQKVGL
# Assay: Confirmatory Screen for Target Class Profiling of Small Molecule Inhibitors of Methyltransferases (AID 1745852)
# Settings: MTase-Glo luminescence, SAH detection, recombinant enzyme; measured here: PNMT max response; stronger effect = lower value
row,SMILES,activity [%]
1,Nc1c(NC/C=C\COc2cc(CN3CCCCC3)ccn2)c(=O)c1=O,-8.61
2,C=CC[N+]1([C@H]2C[C@H]3[C@@H]4CC[C@H]5C[C@H](OC(C)=O)[C@@H](N6CCCCC6)C[C@]5(C)[C@H]4CC[C@]3(C)[C@H]2OC(=O)CC)CCCCC1,-11.5
3,O=C1NC2CCCCN2C12CCN(CCCN1c3ccccc3CCc3ccc(Cl)cc31)CC2 (stereo not given),-1.01
4,CC(C)N(CCC(=O)c1ccc2ccccc2c1)Cc1ccccc1,4.13

# System: not listed separately
# Assay: NCATS anti-infectives library activity on HEK293 viability as a counter-qHTS vs the C. elegans viability qHTS (AID 1745854); also: potency is read from the fitted curve at half-maximal effect; as to activity change, negative = cytotoxicity: % is scaled to controls: 0 for no effect and ±100 for the full control effect
# Settings: HEK293 viability counter-screen; series mostly up to 41.8 µM; activity change, negative = cytotoxicity: at the top concentration
# How it was run: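 CellTiter-Glo luminescence, read on a CCD imager, scored viability of HEK293 cells after 24 hr compound exposure at 37C. Library tested in several concentrations, 1:5 steps, up to 41.7 uM; digitonin served as control.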
SMILES,Potency,"activity change, negative = cytotoxicity"
CCCCCCCCCCCCCCCC[n+]1ccccc1,11.2 µM (active),
OCCc1ccccc1,,-7.91% (inactive)
COc1c(C)c2c(c(O)c1C/C=C(\C)CCC(=O)OCCN1CCOCC1)C(=O)OC2,,-18.7% (inactive)

# Biological target: Metallo-beta-lactamase type 2 (Klebsiella pneumoniae) (UniProt C7C422)
# Sequence (C7C422 whole entry, looked up): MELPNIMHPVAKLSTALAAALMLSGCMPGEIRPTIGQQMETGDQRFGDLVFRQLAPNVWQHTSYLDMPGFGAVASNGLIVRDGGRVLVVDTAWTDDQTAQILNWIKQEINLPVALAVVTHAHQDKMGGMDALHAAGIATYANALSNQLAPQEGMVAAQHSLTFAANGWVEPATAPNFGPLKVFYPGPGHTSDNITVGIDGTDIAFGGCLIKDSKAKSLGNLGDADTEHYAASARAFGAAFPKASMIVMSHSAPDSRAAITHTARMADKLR
# Assay: qHTS to identify inhibitors of the New Delhi Metallo-beta-lactamase (NDM): assay validation screen against the NCATS LOPAC Collection (AID 1794843);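 also: nitrocefin turnover by NDM-1 measured as 485 nm absorbance at plateau; % is scaled to controls: 0 for no effect and ±100 for the full control effect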
# Settings: NDM-1 enzyme, nitrocefin hydrolysis, absorbance 485 nm; series mostly up to 38.4 µM; activity change, negative = inhibition: at the top concentration
# How it was run: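 Nitrocefin hydrolysis (50 uM substrate stock) by NDM-1, 2 nM final, was followed by 485 nm absorbance after compound preincubation; buffer was 50 mM HEPES pH 7.0, 1 uM ZnSO4, 0.01% Tween20.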
row,SMILES,"activity change, negative = inhibition"
1,O=[N+]([O-])c1ccc(-c2nc(-c3ccc(F)cc3)c(-c3ccncc3)[nH]2)cc1,2.76% (inactive)
2,N[C@@H](Cn1ccc(=O)c(O)c1)C(=O)O,2.18% (inactive)
3,CC(C)N(CCC(=O)c1ccc2ccccc2c1)Cc1ccccc1,3.07% (inactive)

# Biological target: Glutathione peroxidase 1 (Homo sapiens) (UniProt P07203)
# Sequence (P07203 whole entry, looked up): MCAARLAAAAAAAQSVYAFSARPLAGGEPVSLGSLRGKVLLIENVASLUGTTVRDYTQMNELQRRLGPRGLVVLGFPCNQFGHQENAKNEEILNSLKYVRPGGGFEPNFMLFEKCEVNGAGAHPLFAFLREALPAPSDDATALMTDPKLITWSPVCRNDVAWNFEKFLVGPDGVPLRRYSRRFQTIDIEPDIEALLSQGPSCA
# Assay: Primary qHTS Assay for Inhibitors of Recombinant Selenoprotein Glutathione Peroxidase 1 (GPX1) (AID 1845191); also: nearly all actives have a fitted effect of over 65% in size; also: potency is read from the fitted curve at half-maximal effect; as to activity, negative = inhibition: % is scaled to controls: 0 for no effect and ±100 for the full control effect
# Settings: recombinant GPX1, GR-coupled NADPH fluorescence, 15 min; series mostly up to 48.8 µM; activity, negative = inhibition: at the top concentration
# How it was run: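 GR-coupled readout: NADPH consumption tracked by fluorescence, ex 340/em 450 nm, at t=0 and after 15 min at RT. Final mix 10 nM GPX1, 1 mM GSH, 0.5 mM CHP, 0.5 mM NADPH, 100 nM GR, 0.01% BSA, following 30 min enzyme–compound preincubation.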
SMILES,"activity, negative = inhibition",Potency,outcome
CCCCCCCCCCCCCCCC[n+]1ccccc1,-19.2% (inactive),,
CCC1=C[C@@H]2CN(C1)Cc1c([nH]c3ccccc13)[C@@](C(=O)OC)(c1cc3c(cc1OC)N(C)[C@H]1[C@@](O)(C(=O)OC)[C@H](OC(C)=O)[C@]4(CC)C=CCN5CC[C@]31[C@@H]54)C2,,inactive,
CN1[C@@H]2CC[C@H]1CC(NC(=O)n1c(=O)[nH]c3ccccc31)C2 (stereo not given in full),-11.5% (inactive),,
Nc1c(I)cc(I)c(C(=O)N(CCC(=O)O)c2ccccc2)c1I,-10% (inactive),,
NC(=O)C1(N2CCCCC2)CCN(CCCN2c3ccccc3CCc3ccc(Cl)cc32)CC1,-13.6% (inactive),,
O=C(O)CCCC[C@@H]1SC[C@@H]2NC(=O)N[C@@H]21,-15% (inactive),,
CCCc1ccc(OCC(=O)N2CCN(C(=O)COc3ccc(CCC)cc3OC)CC2)c(OC)c1,,,inactive
OCCc1ccccc1,-15.5% (inactive),,
NCC[C@H](O)C(=O)N[C@@H]1C[C@H](N)[C@@H](O[C@H]2O[C@H](CN)[C@@H](O)[C@H](O)[C@@H]2O)[C@H](O)[C@@H]1O[C@H]1O[C@H](CO)[C@@H](O)[C@H](N)[C@@H]1O,-13.8% [at 0.4 µM] (inactive),,
CCC(C(=O)NC(=O)NC(C)=O)c1ccccc1 (stereo not given),,,inactive
Nc1c(NC/C=C\COc2cc(CN3CCCCC3)ccn2)c(=O)c1=O,-8.44% [at 27.7 µM] (inactive),,
Nc1ccc2cc3ccc(N)cc3nc2c1,,,inactive
CN1CCCN=C1/C=C/c1cccs1,,inactive,
C=CC[N+]1([C@H]2C[C@H]3[C@@H]4CC[C@H]5C[C@H](OC(C)=O)[C@@H](N6CCCCC6)C[C@]5(C)[C@H]4CC[C@]3(C)[C@H]2OC(=O)CC)CCCCC1,-14.2% (inactive),,
CC(=O)OCC(=O)Nc1cc(C#N)cc(NC(=O)COC(C)=O)c1Cl,-10.7% (inactive),,
O=C(Nc1ccc(S(=O)(=O)N2CCOCC2)cc1)c1cc(Cl)ccc1NS(=O)(=O)c1ccc(Cl)s1,,,inactive
O=C1NC2CCCCN2C12CCN(CCCN1c3ccccc3CCc3ccc(Cl)cc31)CC2 (stereo not given),-12.3% (inactive),,
O=[N+]([O-])c1ccc(-c2nc(-c3ccc(F)cc3)c(-c3ccncc3)[nH]2)cc1,,inactive,

SMILES,"activity, negative = inhibition",Potency,outcome
N#Cc1cc(NC(=O)C(=O)O)c(Cl)c(NC(=O)C(=O)O)c1,,,inactive
CCCCCOc1ccccc1/C(=C\SC)n1ccnc1,-0.238% (inactive),,
CC(C)C(=O)OCc1cccc(OC(=O)[C@@H]2N3C(=O)[C@@H](NC(=O)Cc4ccccc4)[C@H]3SC2(C)C)c1,-36.3% (inactive),,
CCC(=O)O[C@H]1[C@H](O[C@@H]2[C@@H](C)[C@H](O[C@H]3C[C@@](C)(OC)[C@@H](O)[C@H](C)O3)[C@@H](C)C(=O)O[C@H](CC)[C@@](C)(O)[C@H](O)[C@@H](C)C(=O)[C@H](C)C[C@@]2(C)O)O[C@H](C)C[C@@H]1N(C)C,4.86% (inactive),,
Cc1cc2nc3ccc(=[N+](C)C)cc-3sc2cc1N,,28.6 µM (active),
C[C@@H]1C[C@H]2[C@@H]3CCC4=CC(=O)C=C[C@]4(C)[C@@]3(F)[C@@H](O)C[C@]2(C)[C@@]1(O)C(=O)COC(=O)c1ccncc1,,,inactive
O=C1CC[C@H](C(=O)N2CCCCC2)N1,-1.18% (inactive),,
N[C@@H](Cn1ccc(=O)c(O)c1)C(=O)O,,inactive,
Cc1ccc(/C=N/n2c(-c3ccccc3)csc2=S)cc1,,,inactive
COC(=O)C1=C(C)NC(COC(N)=O)=C(C(=O)OC(C)C)C1c1cccc(Cl)c1Cl (stereo not given),-8.27% (inactive),,
CC(C)N(CCC(=O)c1ccc2ccccc2c1)Cc1ccccc1,,inactive,
COc1c(C)c2c(c(O)c1C/C=C(\C)CCC(=O)OCCN1CCOCC1)C(=O)OC2,,inactive,
COC(=O)[C@H]1[C@H]2C[C@@H]3c4[nH]c5cc(OC)ccc5c4CCN3C[C@H]2C[C@@H](OC(=O)/C=C/c2ccc(O)c(OC)c2)[C@@H]1OC,1.11% (inactive),,
CN1CCC(Nc2ncc3ncnc(Nc4ccc(F)c(Cl)c4)c3n2)CC1,,,inactive
COc1cc(C(=O)NC2CCCNC2)cc(OC)c1OC (stereo not given),,12.8 µM (active),
CC1c2ccccc2CN1NC(=O)c1ccc(Cl)c(S(N)(=O)=O)c1 (stereo not given),,,inactive
CCCCCC[C@@H](CCC)C(=O)O,,,inactive
